Only some compounds are listed: those with a hit (about 10% of all), similar ones and a draw of the others.
BAZ2B block – blocks human BAZ2B | AID 504333 | AlphaScreen BAZ2B-H3K14Ac peptide displacement | 360,000 tested, 4.4% active | Potency, µM (doses to about 114 µM), inactives show at the highest dose activity change, negative = inhibition, actives largely listed as inhibitors; also: % is scaled to controls: 0 for no effect and ±100 for the full control effect; nearly all actives have a fitted effect of over 60% in size
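Protein-peptide AlphaScreen: BAZ2B 50 nM, b-H3K14Ac 50 nM, 1x PBS pH 7.4 + 0.01% Tween-20. Preincubation 30 min RT; cpd 30 min RT (top 110 uM); beads 20 min RT, light-protected.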
HP1b chromo inh – inhibitors of HP1-beta chromodomain binding to methylated histone tails | AlphaScreen HP1-beta / biotin-H3K9me3 peptide binding | Potency, µM (highest dose often 114 µM), inactives show at the top dose activity change, negative = inhibition, hits mostly inhibitors | 390,000 tested, 0.56% active | P83916; also: nearly all actives have a fitted effect of over 70% in size
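AlphaScreen: HP1-beta (50 nM) preformed 30 min with biotin-H3(1-18)K9me3 peptide (50 nM) in PBS pH 7.4, 0.01% Tween-20. Compound added for 30 min at RT, then streptavidin donor/nickel chelate acceptor beads (10 ug/mL) for 30 min.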
G9a inh – blocks human histone lysine methyltransferase G9a | AID 504332 | Potency, µM (series often up to 102 µM), for the others: top-dose activity, negative = inhibition, actives largely listed as inhibitors | Q96KQ7 | G9a H3K9 monomethylation, AlphaScreen, 2 h | 350,000 tested, 8.8% active; also: % is scaled to controls: 0 for no effect and ±100 for the full control effect; nearly all actives have a fitted effect of over 75% in size
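Methyltransferase reactions run at room temperature for 2 h (20 nM enzyme, 500 nM biotin-H3K9 peptide, 20 uM SAM) after a 15 min compound preincubation; product detected by AlphaScreen beads and anti-H3K9me1 antibody.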
JMJD2A Tudor – inhibitors of human JMJD2A Tudor domain; O75164; AlphaScreen JMJD2A-Tudor / H3K4me3 peptide binding; Potency, µM (top dose mostly 114 µM), for the others: at the top dose activity change, negative = inhibition, actives largely listed as inhibitors; 390,000 tested, 4.4% active; AID 504339; also: % is scaled to controls: 0 for no effect and ±100 for the full control effect; nearly all actives have a fitted effect of over 50% in size
GLS inh – glutaminase GLS (human) inhibition | 410,000 tested, 0.21% active | GLS enzymatic activity, qHTS titration | O94925 | Potency, µM (top dose mostly 45.5 µM), for inactives: top-dose activity change, negative = inhibition, actives largely listed as inhibitors; also: % is scaled to controls: 0 for no effect and ±100 for the full control effect
Target sequence (O94925 whole entry, looked up): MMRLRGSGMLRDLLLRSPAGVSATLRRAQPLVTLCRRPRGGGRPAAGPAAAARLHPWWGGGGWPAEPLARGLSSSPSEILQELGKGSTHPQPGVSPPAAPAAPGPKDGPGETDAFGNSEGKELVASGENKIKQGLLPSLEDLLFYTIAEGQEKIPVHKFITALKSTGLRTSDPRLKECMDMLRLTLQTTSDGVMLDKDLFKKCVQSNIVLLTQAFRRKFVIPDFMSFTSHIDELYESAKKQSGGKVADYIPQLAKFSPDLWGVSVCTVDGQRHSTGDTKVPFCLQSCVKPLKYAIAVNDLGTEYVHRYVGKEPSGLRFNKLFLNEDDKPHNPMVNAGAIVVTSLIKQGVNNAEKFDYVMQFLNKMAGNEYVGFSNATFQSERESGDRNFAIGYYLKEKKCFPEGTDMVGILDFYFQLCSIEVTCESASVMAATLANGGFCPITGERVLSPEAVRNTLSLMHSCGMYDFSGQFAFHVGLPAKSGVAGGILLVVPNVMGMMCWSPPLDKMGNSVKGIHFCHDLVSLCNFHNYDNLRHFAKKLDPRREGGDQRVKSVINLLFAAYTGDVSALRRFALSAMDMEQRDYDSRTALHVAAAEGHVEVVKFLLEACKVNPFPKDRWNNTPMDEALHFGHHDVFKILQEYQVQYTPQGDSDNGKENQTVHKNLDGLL
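hKGA in 45 mM KH2PO4 (pH 8.2), 0.02% Tween-20 with compound, then 1mM L-Glutamine (stock as added) plus glutamate oxidase/HRP/Amplex red coupling mix. Fluorescence read initially and after 30 min at RT; signal change reflects glutamate formation.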
L3MBTL1 block – blocks human L3MBTL1 | 230,000 tested, 0.66% active | Q9Y468 | AlphaScreen L3MBTL1–H3K9me1 peptide binding | Potency, µM (top dose mostly 57.1 µM), without a hit: at the highest dose activity, negative = inhibition, most hits filed as inhibitors; also: % is scaled to controls: 0 for no effect and ±100 for the full control effect; nearly all actives have a fitted effect of over 60% in size
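AlphaScreen assay: L3MBTL1 (50 nM final) was preincubated 30 min at room temperature with biotinylated H3(1-15)K9me1 peptide (75 nM final), then 30 min with library compounds; streptavidin donor and nickel chelate acceptor beads (10 ug/mL final) added, 30 min dark.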
Starred values were filed as active, the others as inactive; ? = inconclusive; . = not tested or not shown; ! = not confirmed by another sample; [ ] = dose if it differs, or a comment. Calls follow the shape of the dose curve; as a rule, active = well fitted curve in the direction sought with a large enough effect; inconclusive = small, poorly fitted or top-dose-only effect, or another doubt; inactive = no such curve, though single readings can be large; an effect the other way counts as inactive or inconclusive. Potency is read from the fitted curve at half-maximal effect.

SMILES	BAZ2B block	HP1b chromo inh	G9a inh	JMJD2A Tudor	GLS inh	L3MBTL1 block
COc1ccc(/C=C(\NC(=O)c2ccco2)C(=O)NCCc2nc3ccccc3[nH]2)cc1	-8%	10%	.	-28%	-2%	-2%
COc1ccc(Nc2nc(N3CCCC3)c3ccccc3n2)cc1	?	?	-42%[12.7 µM]	45µM*	18%	.
Cc1nn(-c2ccccc2)c(N)c1N=Nc1cccnc1	-36%	7%	?	?	12%	-15%
Nc1nc(C(=O)N2CCOCC2)nn1S(=O)(=O)c1ccc(Cl)cc1	-7%	18%	?	14µM*	77%	3%[11.4 µM]
c1ccc(Nc2nc(NCc3ccco3)c3ccccc3n2)cc1	?	?	50µM*	50µM*	1%	-19%
CC(C)C[C@H](NS(=O)(=O)c1ccc(Br)cc1)C(=O)O	4%	-6%	-44%	89µM*	-2%	.
O=C(NCC(c1ccc2c(c1)OCO2)N1CCN(c2ccccc2F)CC1)c1ccccc1F (stereo unspecified)	-24%	10%[57 µM]	-32%[59 µM]	-30%	-9%	.
COc1ccc(C2c3sc(=O)[nH]c3SC3C4CCC(C4)C23)cc1 (stereo unspecified)	?	-7%	?	-30%	1%	-10%
Cc1ccc(S(=O)(=O)N=Nc2c(O)[nH]c3ccccc23)cc1	?	36%	1.6µM*	-20%	-7%	.
CC(C)=CCC/C(C)=C/CNC(=O)C[C@H]1C[C@H](C(=O)N2CCCCC2)[C@@]2(CCc3ccccc3)c3[nH]c4cc(-c5ccco5)ccc4c3CCN2C1=O	.	8%	.	-35%	-2%	4%
CCCCc1nn2c(=O)cc(COC(=O)c3cccs3)nc2s1	-3%	-24%	6%[59 µM]	-17%	-11%	.
O=C1CC(SCc2nc3ccccc3[nH]2)C(=O)N1c1ccc(F)c(Cl)c1 (stereo unspecified)	?	62%	40µM*	3%	.	.
COc1ccccc1OCC(=O)N1CCCCCCC1	-2%	44%	.	-10%	4%	-3%
COc1ccc(-c2nnc3n2N=C(c2c(OC)cccc2OC)CS3)c(OC)c1	.	.	.	-10%	.	.
O=C(Nc1ccc(N2CCOCC2)cc1)c1ccc(Cl)nc1	?	-18%	50µM*	?	38%	.
O=C(Nc1ccc(Br)cc1F)c1ccc2c(c1)OCCO2	-2%	5%	50µM*	-11%	0%	.
COc1ccc(NC(=O)Nc2sc3nc4n(c(=O)c3c2C)CCC(C)CC4)cc1OC (stereo unspecified)	-4%	18%	1%[59 µM]	-9%	-1%	.
COc1cccc(OC)c1-c1nn2c(-c3ccco3)nnc2s1	5%	31%	35µM*	-2%	.	-17%
CC(=O)Nc1ccc(S(=O)(=O)Nc2ccc(S(=O)(=O)Nc3nc(C)cc(C)n3)cc2)cc1	-12%	6%	?	-9%	7%	.
O=C(O)c1ccc(/C=C2\SC(=S)N(NC(=O)c3ccccc3)C2=O)cc1	-20%	30%	?	-7%	-1%	.
Clc1ccccc1-c1nnc2sc(-c3cccs3)nn12	6%	-14%	35µM*	-21%	-19%	-4%
CCn1c(O)c(C#N)c(C)cc1=O	-12%	15%	45µM*	-13%	-13%	-10%
COc1ccc(Cn2c(SCc3ccc(C(=O)NC(C)C)cc3)nc3cccnc32)cc1	2%	54%	-7%[59 µM]	-8%	2%	.
CCOc1cc2nc3c4ccccc4n(C)c3nc2cc1OCC	43%	73%	-7%	-15%	0%	43%
Cc1cc(=O)oc2cc(NC(=O)C(C)Oc3ccc(F)cc3)ccc12 (stereo unspecified)	6%	10%	45µM*	-19%	0%	-1%
SMILES	BAZ2B block	HP1b chromo inh	G9a inh	JMJD2A Tudor	GLS inh	L3MBTL1 block
COc1ccc(C2=NC3(CCCCCC3)N(CC(=O)Nc3ccc(C)c(C)c3)C2=O)cc1	-22%	38%	3%[59 µM]	-9%	-5%	.
CN(Cc1c(O)ccc2c1oc(=O)c1ccccc12)C1CCCCC1	5.6µM*	?	?	4µM*	-2%	.
COC(=O)c1ccc(S(=O)(=O)N2CCc3ccccc32)cc1	?	70%	47%	5%	-18%	12%
COc1ccccc1-n1c(=O)c(C#N)c(-c2ccc([N+](=O)[O-])cc2)c2cc(C(=O)c3cc(F)ccc3O)cnc21	?	17%	?	-35%	9%	-18%
Cc1ccc(CNc2ccc3c(c2)ncn3C(C)(C)C)cc1	35µM*	-11%	7.1µM*	-21%[11.4 µM]	0%	.
CC1CCCCN1c1nnc(N)s1 (stereo unspecified)	-28%	10%	-3%[59 µM]	-3%	7%	-3%
Cc1c(Cl)cccc1-c1ccc(CNCc2ccccn2)o1	25µM*	5%	79µM*	?	2%	?
CCn1nc([N+](=O)[O-])c2c(-c3nc4ccccc4o3)c(N)n(CCCOC)c2c1=O	56µM*	-1%	?	?	1%	.
Cc1cccc(-c2nc3ccccc3n3c(-c4ccccc4)c4c(=O)n(C)c(=O)n(C)c4c23)c1	-12%	36%	?	3%	0%	.
COc1ccc(OC)c(NC(=O)Cn2c(C)nc3ccccc3c2=O)c1	6%	27%	39%	-17%	-5%	19%
Cc1ccc(C)c(NC(=O)CN(C)C(C)C(=O)N2CC(C)CC(C)C2)c1 (stereo unspecified)	-5%	48%	56µM*	-20%	-7%	5%
CC1(C)OC(=O)C(=Cc2ccc[nH]2)C(=O)O1	-18%	46%	12%	-12%	1%	-5%
Cc1ccc(CCNC(c2ccc(F)cc2)c2nnc(-c3ccccc3Cl)o2)cc1 (stereo unspecified)	76%	99%	151%[59 µM]	60%	1%	.
COc1cccc(N2CCN(S(=O)(=O)c3ccc(-c4ccno4)cc3OC)CC2)c1	-38%	-10%	-8%[59 µM]	-26%	4%	.
C(#Cc1ccccc1)CN1CCN(c2ccccn2)CC1	50µM*	1%	?	?	5%	-3%
CC(C)CN(C(=O)COC(=O)c1ccc2c(c1)NC(=O)CS2)C1CCS(=O)(=O)C1 (stereo unspecified)	12%	?	?	9%	-2%	0%
CC(C)NCC(O)COc1ccc(CCOCC2CC2)cc1 (stereo unspecified)	-1%	17%	35µM*!	-14%	1%	5%
COC(=O)CSc1nc2ccc(N)cc2s1	-16%	26%	18µM*	-18%	0%	-14%

High-throughput results (PubChem)
